Here are results for 57 compounds from the antibiotic and cytotoxicity screens of Wong et al. (2023).

The campaign covered roughly 39,000 compounds. About 3,300 (8.5%) were called active. The sample as a whole holds a higher share of actives than the screen did.

The test system of the assay is HepG2. Put plainly: cytotoxicity call (relative viability < 0.9). The note with it: 10 µM.
In the case of `C[C@@H]1CN([C@@H](C)CO)S(=O)(=O)c2ccc(C#Cc3ccc(F)cc3)cc2O[C@H]1CN(C)S(=O)(=O)c1cn(C)cn1`, the cytotoxicity call was “inactive”.
On to `C[C@H](CO)N1C[C@H](C)[C@H](CN(C)C(=O)Nc2ccc(C(F)(F)F)cc2)Oc2ccc(NC(=O)C3CCCCC3)cc2CC1=O`, for which the cytotoxicity call is “inactive”.
Consider `COCC(=O)Nc1ccc2c(c1)C(=O)N(C)[C@H]1CC[C@H](CC(=O)N3CCc4ccccc4C3)O[C@H]1CO2`, for which the cytotoxicity call is “active”.
`O=S(=O)(NCCN(C/C=C/c1ccc(F)cc1)C/C=C/c1ccc(F)cc1)c1cccc2cnccc12`: the cytotoxicity call is “inactive”.
Next, `C[C@@H]1CN([C@@H](C)CO)C(=O)c2cc(NS(=O)(=O)c3cn(C)cn3)ccc2O[C@@H](C)CCCCO[C@H]1CN(C)C(=O)c1ccncc1`: “inactive”; `Cc1ccc(S(=O)(=O)Nc2ccc3c(c2)C(=O)N([C@@H](C)CO)C[C@H](C)[C@@H](CN(C)S(C)(=O)=O)O3)cc1`: “inactive”; `CC(C)NC(=O)N(C)C[C@H]1Oc2ccc(NC(=O)CCCN(C)C)cc2C(=O)N([C@H](C)CO)C[C@H]1C`: “inactive”.
For the compound `C[C@H]1CCCCO[C@H](CN(C)Cc2ccc(C(=O)O)cc2)[C@@H](C)CN([C@@H](C)CO)C(=O)c2cc(NC(=O)Nc3ccc(C(F)(F)F)cc3)ccc2O1`, the cytotoxicity call is “inactive”.
As for `C[C@H]1CN([C@@H](C)CO)S(=O)(=O)c2ccc(C#Cc3ccccc3F)cc2O[C@H]1CN(C)C(=O)Cc1ccncc1`, the cytotoxicity call was “inactive”.
As for `C[C@H](CO)N1C[C@H](C)[C@H](CN(C)Cc2ccc(C(=O)Nc3ccccc3N)cc2)Oc2c(NS(C)(=O)=O)cccc2C1=O`, the cytotoxicity call is “inactive”.
To `Cc1ccc(S(=O)(=O)Nc2ccc3c(c2)C(=O)N([C@@H](C)CO)C[C@H](C)[C@H](CN(C)S(=O)(=O)c2ccc(C)cc2)OCCCC[C@H](C)O3)cc1` belongs “active”; to `C[C@@H]1CN([C@@H](C)CO)C(=O)Cc2cc(NC(=O)CCC(F)(F)F)ccc2O[C@@H]1CN(C)S(=O)(=O)c1ccccc1`, “active”; to `C[C@@H]1CN([C@H](C)CO)C(=O)c2cc(NC(=O)NC3CCCCC3)ccc2O[C@@H](C)CCCCO[C@@H]1CN(C)Cc1ccc(C(F)(F)F)cc1`, “inactive”.
For `C[C@@H]1CN([C@H](C)CO)C(=O)Cc2cc(NC(=O)CCCCCC(=O)Nc3ccccc3N)ccc2O[C@H]1CN(C)Cc1ccc(Cl)c(Cl)c1`, the cytotoxicity call was “inactive”.
Consider `C[C@@H]1CN([C@H](C)CO)C(=O)c2cc(NC(=O)Nc3ccc(F)cc3)ccc2O[C@@H](C)CCCCO[C@@H]1CN(C)S(=O)(=O)c1ccccc1`, for which the cytotoxicity call is “inactive”.
In the case of `CN(C)CCOc1ccc(C(=C(CCCl)c2ccccc2)c2ccccc2)cc1.O=C(O)CC(O)(CC(=O)O)C(=O)O`, the cytotoxicity call was “active”.
With `Cc1ccc(S(=O)(=O)Nc2ccc3c(c2)C(=O)N([C@@H](C)CO)C[C@@H](C)[C@H](CN(C)C(=O)NC2CCCCC2)OCCCC[C@@H](C)O3)cc1`, the cytotoxicity call was “active”.
As to `O=C(CCCCC(=O)N/N=C/[C@H](O)[C@@H](O)[C@H](O)[C@H](O)CO[C@H]1O[C@H](CO)[C@H](O)[C@H](O)[C@H]1O)NO`, the cytotoxicity call was “inactive”.
Turning to `C[C@@H]1CCCCO[C@@H](CN(C)C(=O)Cc2ccccc2)[C@@H](C)CN([C@H](C)CO)C(=O)c2cc(NS(=O)(=O)c3ccc(F)cc3)ccc2O1`, the cytotoxicity call was “inactive”.
As for `C[C@H](CO)N1C[C@H](C)[C@@H](CN(C)Cc2ccc(C(F)(F)F)cc2)OCCCC[C@H](C)Oc2ccc(NC(=O)CCCN(C)C)cc2C1=O`, the cytotoxicity call was “inactive”.
Regarding `C[C@@H]1CCCCO[C@@H](CN(C)C(=O)NC2CCCCC2)[C@H](C)CN([C@@H](C)CO)C(=O)c2cc(NC(=O)Nc3cccc4ccccc34)ccc2O1`, the cytotoxicity call is “inactive”.
With `COc1ccc(CN(C)C[C@@H]2Oc3c(NC(=O)Nc4cccc5ccccc45)cccc3C(=O)N([C@@H](C)CO)C[C@@H]2C)cc1`, the cytotoxicity call was “inactive”.
As to `Cc1noc(C)c1S(=O)(=O)Nc1ccc2c(c1)C(=O)N([C@@H](C)CO)C[C@@H](C)[C@H](CN(C)S(=O)(=O)c1cn(C)cn1)OCCCC[C@@H](C)O2`, the cytotoxicity call is “inactive”.
For the compound `C[C@@H]1CN([C@H](C)CO)S(=O)(=O)c2ccc(C#Cc3ccccc3)cc2O[C@@H]1CN(C)C(=O)Cc1ccccn1`, the cytotoxicity call was “inactive”.
Next, `CC(C)NC(=O)Nc1ccc2c(c1)CC(=O)N([C@@H](C)CO)C[C@H](C)[C@H](CN(C)Cc1ccc(C(=O)O)cc1)O2`: “inactive”; `COc1ccc(S(=O)(=O)N[C@H]2CC[C@@H](CC(=O)N3CCN(c4ccccc4)CC3)O[C@H]2CO)cc1`: “inactive”; `COc1cc(OC)cc(C(=O)N(Cc2ccco2)Cc2cc3ccc(SC)cc3nc2-c2cccc(OC)c2)c1`: “inactive”.
In the case of `C[C@@H]1CCCCO[C@H](CN(C)S(=O)(=O)c2ccc(Cl)cc2)[C@@H](C)CN([C@H](C)CO)C(=O)c2cc(NC(=O)NC3CCCCC3)ccc2O1`, the cytotoxicity call is “inactive”.
Regarding `C[C@@H]1CN([C@H](C)CO)C(=O)c2cc(NC(=O)Cc3cn(C)c4ccccc34)ccc2O[C@@H]1CN(C)Cc1ccc(Oc2ccccc2)cc1`, the cytotoxicity call is “inactive”.
`N=C(N)NCCCC[C@@H]1NC(=O)CCSSC[C@@H](C(N)=O)NC(=O)[C@@H]2CCCN2C(=O)[C@H](Cc2c[nH]c3ccccc23)NC(=O)[C@H](CC(=O)O)NC(=O)CNC1=O`: the cytotoxicity call is “inactive”.
To `Cc1ccc(S(=O)(=O)N(C)C[C@@H]2OCCCC[C@H](C)Oc3ccc(NS(C)(=O)=O)cc3C(=O)N([C@@H](C)CO)C[C@H]2C)cc1` belongs “inactive”; to `C[C@@H]1CN([C@H](C)CO)C(=O)Cc2cc(NC(=O)CCC(F)(F)F)ccc2O[C@H]1CN(C)Cc1ccc(C(=O)Nc2ccccc2N)cc1`, “inactive”; to `Cc1cc(C(=O)Nc2cccc3c2O[C@H](CN(C)S(=O)(=O)c2cccs2)[C@@H](C)CN([C@H](C)CO)C3=O)n(C)n1`, “inactive”.
As for `CCC(CC)C(=O)N1c2ccccc2Sc2ccccc21`, the cytotoxicity call was “inactive”.
Regarding `C[C@H](N[C@@H](CCc1ccccc1)C(=O)O)C(=O)N1CCC[C@H]1C(=O)O`, the cytotoxicity call was “inactive”.
As for `C[C@@H]1CN([C@H](C)CO)C(=O)Cc2cc(NS(=O)(=O)c3ccc(Cl)cc3)ccc2O[C@H]1CN(C)Cc1ccc(Cl)c(Cl)c1`, the cytotoxicity call is “inactive”.
Consider `O=C(C[C@H]1C[C@H]2c3cc(NC(=O)c4ccc5c(c4)OCO5)ccc3O[C@H]2[C@@H](CO)O1)NCc1ccc(Oc2ccccc2)cc1`, for which the cytotoxicity call is “active”.
Next, `C[C@@H]1CN([C@@H](C)CO)C(=O)c2cc(NC(=O)Cn3cnnn3)ccc2O[C@@H]1CN(C)Cc1ccc(C(=O)O)cc1`: “inactive”; `C[N+](C)(C)CCCCCCNC(=O)[C@@H]1C[C@@H]2C(=O)N[C@@H](CCCC[N+](C)(C)C)C(=O)N2[C@@H]1c1ccc(O)cc1`: “inactive”; `O=C(C[C@@H]1C[C@@H]2c3cc(NC(=O)NC4CCCC4)ccc3O[C@@H]2[C@@H](CO)O1)NCc1ccc2c(c1)OCO2`: “inactive”.
To `C[C@@H]1CN([C@@H](C)CO)C(=O)c2cccc(NS(=O)(=O)c3ccc(F)cc3)c2O[C@@H]1CN(C)C(=O)Nc1ccc(C(F)(F)F)cc1` belongs “active”; to `COc1ccc(NC(=O)N(C)C[C@H]2OCCCC[C@H](C)Oc3ccc(NC(=O)NC(C)C)cc3C(=O)N([C@@H](C)CO)C[C@@H]2C)cc1`, “inactive”; to `C[C@H]1CN([C@@H](C)CO)C(=O)c2cc(NC(=O)CCCN(C)C)ccc2O[C@H]1CN(C)S(=O)(=O)c1ccccc1`, “inactive”.
For `COc1ccc([Si](C)(C)[C@H]2[C@H](CC(=O)N3Cc4ccccc4C[C@H]3CO)O[C@@]3(C(=O)N(C)c4c(Br)cc(C)cc43)[C@@H]2C)cc1`, the cytotoxicity call is “inactive”.
For `CC(C)(C)c1ccc(C(=O)CCCN2CCC(OC(c3ccccc3)c3ccccc3)CC2)cc1`, the cytotoxicity call is “active”.
With `Cc1noc(C)c1NC(=O)N[C@H]1C=C[C@@H](CC(=O)N2CCN(C)CC2)O[C@@H]1CO`, the cytotoxicity call is “inactive”.
In the case of `C[C@H]1CN([C@@H](C)CO)C(=O)c2c(c3ccccc3n2C)-c2ccccc2CO[C@@H]1CN(C)C(=O)c1cc(Cl)cc(Cl)c1`, the cytotoxicity call is “inactive”.
Next, `C[C@@H]1CN([C@H](C)CO)C(=O)c2cc(NC(=O)Nc3ccc(C(F)(F)F)cc3)ccc2O[C@@H]1CN(C)C(=O)NC1CCCCC1`: “active”.
In the case of `C[C@@H]1CN([C@@H](C)CO)C(=O)c2cc(NS(=O)(=O)c3ccc(Cl)cc3)ccc2O[C@@H](C)CCCCO[C@@H]1CN(C)S(=O)(=O)c1ccc(Cl)cc1`, the cytotoxicity call is “active”.
Turning to `Cc1noc(C)c1NC(=O)Nc1ccc2c(c1)CC(=O)N([C@H](C)CO)C[C@@H](C)[C@@H](CN(C)Cc1ccc(-c3ccccc3)cc1)O2`, the cytotoxicity call is “inactive”.
Regarding `C[N+](C)(C)CCCCCCNC(=O)[C@H]1C[C@H]2C(=O)N3CCC[C@H]3C(=O)N2[C@H]1c1cccc(OCCO)c1`, the cytotoxicity call is “inactive”.
Turning to `C[C@@H]1CCCCO[C@@H](CN(C)C(=O)Nc2ccc(C(F)(F)F)cc2)[C@H](C)CN([C@H](C)CO)C(=O)c2cc(NS(=O)(=O)c3cccs3)ccc2O1`, the cytotoxicity call is “active”.
Turning to `CC(C)(C)c1ccc(C(O)CCCN2CCC(C(O)(c3ccccc3)c3ccccc3)CC2)cc1` (stereo not given), the cytotoxicity call is “active”.
Regarding `C[C@@H]1CN([C@@H](C)CO)C(=O)c2cccc(NC(=O)c3nc4ccccc4s3)c2O[C@@H]1CN(C)C(=O)Nc1ccc(F)cc1`, the cytotoxicity call is “active”.
To `Cc1ccc2nc(SCc3c(C)c(C)cc(C)c3C)[nH]c2c1` belongs “inactive”; to `COc1ccc(-c2c(O)c3c(OC)c4c(cc3oc2=O)OC(C)(C)C=C4)cc1`, “inactive”.
Consider `COc1ccc(S(=O)(=O)Nc2ccc3c(c2)C(=O)N([C@H](C)CO)C[C@H](C)[C@H](CN(C)S(=O)(=O)c2ccc(C)cc2)O3)cc1`, for which the cytotoxicity call is “inactive”.
